The text below walks through data of PubChem BioAssay (NCI).

The panel holds about 83,000 compounds, 20% with a hit somewhere; the sample as a whole holds those more often.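 Values shown are percent growth following 48 h exposure of cells in 96-well plates to a single concentration of compound; below 10 was considered active.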 Calls of active or inactive are those of the source.

The test system of this assay is MDA-MB-468 breast. The assay is described as follows: NCI-60 one-dose screen, 48 h (100 = growth as untreated, 0 = no growth, -100 = all killed). To be noted: 10 µM unless noted.
For `COc1ccc(-c2c(N)n[nH]c2-c2cc3c(c(OC)c2OC)OCO3)cc1`, the growth is 104% (inactive). Consider `COc1ccc2c(c1)O/C(=C\c1ccc([N+](=O)[O-])o1)C2=O`, for which the growth is -46.5% (active). The result for `COc1ccc2nc(-c3ccc(Cl)cc3)cc(-c3nnc(SC/C(=N\O)c4ccccc4)n3-c3ccccc3)c2c1` reads 60.4% (inactive); that for `C#C[C@]1(O)CC[C@H]2[C@@H]3CC=C4c5sc(Nc6ccc(C)cn6)nc5CC[C@]4(C)[C@H]3CC[C@@]21C`, -23.1% (active). As to `CC(C)OC(=O)N1CCOCC1`, the growth was 97.2% (inactive). The result for `COc1ccc(C2=CC(c3cc(OC)c(OC)c(OC)c3)n3ncnc3N2)cc1` (stereo not given) reads 32.2% (inactive). The result for `CC1C(/C=N/Nc2ccccc2)C(C#N)(C#N)C1(C#N)C#N` (stereo not given) reads 91.3% (inactive); that for `CCCC(=O)Oc1ccc2ccccc2c1`, 94% (inactive). The result for `COc1ccc(C(C)C=O)cc1` (stereo not given) reads 134% (inactive); that for `C/C=C/CSC(C)(C)C(=O)NC`, 96.4% (inactive). Regarding `O=C1/C(=C/c2ccc([N+](=O)[O-])o2)Oc2ccccc21`, the growth is -50.9% (active). Regarding `C#CC#CC#CC#CC#CC#CC#CC#CC[C@H]1OC[C@H](COC(=O)O[C@@H](C(=O)O[C@H]2C[C@@]3(O)[C@@H](OC(=O)c4ccccc4)[C@@H]4[C@]5(OC(C)=O)CO[C@@H]5C[C@H](O)[C@@]4(C)C(=O)[C@H](OC(C)=O)C(=C2C)C3(C)C)[C@@H](NC(=O)c2ccccc2)c2ccccc2)O1`, the growth is 19.3% (inactive). The value for `C=C(C)[C@@H]1CC[C@]2(C(=O)NC3CCCCC3)CC[C@]3(C)[C@H](CC[C@@H]4[C@@]5(C)CCC(=O)C(C)(C)[C@@H]5CC[C@]43C)[C@@H]12` was 83.5% (inactive); that for `COC(=O)C1CCCN1C(=O)[C@@H]1CCCN1C(=O)[C@H](Cc1c[nH]c2ccccc12)NC(=S)Nc1cc(C(F)(F)F)cc(C(F)(F)F)c1` (stereo not given in full) was 44.3% (inactive); that for `C[C@@]1(N2C(=O)OC[C@@H]2c2ccccc2)C(=O)N([C@H](CC(=O)N2CCC(N3CCCCC3)CC2)C(=O)NCc2cccc(C(F)(F)F)c2)[C@@H]1/C=C/c1ccccc1` was 23.7% (inactive). The result for `CCOC(=O)N1CCN(S(=O)(=O)c2oc(-c3ccc(Cl)cc3)nc2C#N)CC1` reads 86.5% (inactive); that for `CC(=O)N[C@@H](CCC(N)=O)C(=O)O`, 108% (inactive); that for `C[C@@H]1C[C@H]2C(=O)OCC(NC(=O)[C@H](Cc3cc(F)cc(F)c3)NC(=O)Nc3ccc(Cl)cc3F)C(=O)N3CCC[C@H]3C(=O)N3CCCC[C@H]3C(=O)N[C@@H](C)C(=O)N2C1` (stereo not given in full), -6.95% (active).

Turning to `CC[C@]12C=CCN3CC[C@@]4(c5ccc(OC)cc5N(C)[C@H]4[C@@](O)(C(=O)OC)[C@@H]1OC(=O)CCCN1CCOCC1)[C@@H]32`, the growth is 108% (inactive).

Consider `Cn1c(=O)c2c(nc(Nc3cc(=O)[nH]c(=O)[nH]3)n2Cc2ccccc2)n(C)c1=O`, for which the growth was 84.7% (inactive). The result for `O=NN(CC(=O)N/N=C/C=C\c1ccccc1)CC(=O)N/N=C/C=C/c1ccccc1` reads 91.1% (inactive); that for `CCOC(=O)CC1CSC(N/N=C/c2ccc(-n3cccn3)cc2)=N1` (stereo not given), 95.3% (inactive).

`CN1CCN(CC#CCn2c3c(c4ccccc42)C[C@]2(C)[C@H]4CC[C@@H]5[C@H]6[C@H]7OC(=O)[C@@]6(CCC7(C)C)CC[C@@]5(C)[C@]4(C)CC[C@H]2C3(C)C)CC1`: the growth is 93.9% (inactive).

For `CC(=O)O[C@@H]1C[C@]2(C(C)C)O[C@@]1(C)[C@@H]1CCC(C)=C1[C@@H]2OC(=O)/C=C/c1ccccc1`, the growth was 81.5% (inactive). The result for `CC(=O)C1=C(C)NC(NN)=NC1c1cccc(Cl)c1` (stereo not given) reads 105% (inactive). The result for `O=C1OCC2=C1C(c1cccc(Cl)c1)c1cc3c(cc1N2CCO)OCCO3` (stereo not given) reads 9.02% (active); that for `C#CCN(Cc1ccc2nc(N)[nH]c(=O)c2c1)c1ccc(C(=O)NC(CCC(=O)O)C(=O)O)cc1` (stereo not given), 37.7% (inactive). The result for `COc1ccc2c(c1)sc1nc(-c3ccccc3)c(-c3ccc(O)c(OC)c3)n12` reads 107% (inactive); that for `O=C(Nc1nc2ccc(S(=O)(=O)Nc3ccc(C4(C(F)(F)F)CC4)cc3)cc2[nH]1)c1cnccn1`, -12% (active). As to `COc1cccc(C2CC(=O)Nc3cc4c(cc32)OCO4)c1OC` (stereo not given), the growth was 73.2% (inactive). The result for `O=C(NCCCO)c1cc(Cl)ccc1O` reads -12.2% (active). The result for `O=S(=O)(Nc1ncccn1)c1ccc(NC2Nc3nc4ccccc4nc3S2)cc1` (stereo not given) reads 95.5% (inactive); that for `N[C@@H](CC/[N+]([O-])=N/O)C(=O)O`, 97.4% (inactive). Take `O=C1/C(=C/c2ccc(F)cc2)Sc2c(Br)cccc21`: the growth is 84.1% (inactive). The result for `CC(=O)Nc1c(C)cc(C)cc1C` reads 108% (inactive); that for `O=C(N/N=C/c1ccc(Cl)cc1Cl)c1ccc2nc(-c3ccc(Cl)cc3)[nH]c2c1`, -44.1% (active).

For the molecule `CN1C(=O)/C(=C\c2c(Cl)cccc2Cl)c2ccccc21`, the growth is 37.7% (inactive).

Turning to `COC(=O)c1ccc2[nH]c(O)c(C(=Nc3ccc(N(C)C(=O)CN4CCN(C)CC4)cc3)c3ccc(C)cc3)c2c1`, the growth is -50.1% (active). The result for `Cc1nc(Nc2ccc(NC(=S)Nc3ccccc3)cc2)c2ccccc2n1` reads 109% (inactive); that for `Fc1[nH]nc2ccc([C@@H]3Nc4ccc5[nH]ncc5c4[C@H]4C5CCC(C5)[C@@H]34)cc12` (stereo not given in full), 16% (inactive).
